# From PubChem BioAssay
# Values joined by “and” are separate entries in the source; they are usually repeats but may differ in a detail not shown here. Equal values may be shown once. Values without a mark were called inactive. For some assays here: Entries with a potency or affinity are not part of this list. Active and inactive are the calls of the source. Unless noted, the rule behind the calls is not given here.
# Legend:
# [1] = antimalarial activity against Dd2 strain (AID 2302;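 active = growth inhibition above 50% at the single 2 µM test dose, taken to imply half-maximal potency below 2 µM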;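 note: 0% = DMSO untreated growth and 100% = chloroquine plus artemisinin killed control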); conditions: P. falciparum Dd2 in RBCs, LDH growth readout, 72 h; at 2 µM; hits give high values
# [2] = human hepatoma cell viability loss – ATP luminescence, cytotoxicity control for P. falciparum antimalarial project, primary screen (AID 2303;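 active = inhibition above 50%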;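 note: 0% = DMSO wells and 100% = digitonin-killed cells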); conditions: HepG2 viability, 24-48 h, at 10 µM, hits give high values
# [3] = target: L-lactate dehydrogenase (Plasmodium falciparum (isolate CDC / Honduras)) (UniProt Q27743); assay: PfLDH activity inhibition – cell lysate, 3D7 strain, counter-screen for P. falciparum growth inhibition project (AID 2304);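 note: 0% = vehicle and 100% = reference inhibitor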; conditions: P. falciparum 3D7 crude extract, LDH APAD/NBT absorbance; at 2 µM; hits give high values
# Chain of L-lactate dehydrogenase (Plasmodium falciparum (isolate CDC / Honduras)) (Q27743 whole entry, looked up): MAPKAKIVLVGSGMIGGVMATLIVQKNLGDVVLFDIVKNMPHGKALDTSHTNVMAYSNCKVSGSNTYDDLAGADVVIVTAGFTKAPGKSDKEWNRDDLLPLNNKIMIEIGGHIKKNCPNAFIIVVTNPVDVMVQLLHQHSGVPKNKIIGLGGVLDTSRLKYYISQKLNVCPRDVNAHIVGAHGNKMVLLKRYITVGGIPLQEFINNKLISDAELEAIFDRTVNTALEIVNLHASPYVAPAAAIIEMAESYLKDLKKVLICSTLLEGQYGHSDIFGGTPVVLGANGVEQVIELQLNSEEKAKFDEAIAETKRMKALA
# [4] = inhibition of 3D7 malaria parasite growth – strain 3D7 (AID 2306);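 note: 0% = DMSO wells and 100% = chloroquine plus artemisinin control wells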; conditions: P. falciparum 3D7 erythrocytic growth, LDH absorbance, 72 h; at 2 µM; hits give high values
# [5] = target: Calcium-dependent protein kinase 1 (Plasmodium falciparum (isolate 3D7)) (UniProt P62344); assay: PfCDPK1 kinase inhibitors, biochemical, TCAMS library (AID 1159585; cut-off not given, nearly all actives have IC50 up to about 0.98 µM;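 note: inhibitors leave more ATP so luminescence rises with inhibition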); conditions: recombinant PfCDPK1, Kinase-Glo ATP depletion luminescence
# Chain of Calcium-dependent protein kinase 1 (Plasmodium falciparum (isolate 3D7)) (P62344 whole entry, looked up): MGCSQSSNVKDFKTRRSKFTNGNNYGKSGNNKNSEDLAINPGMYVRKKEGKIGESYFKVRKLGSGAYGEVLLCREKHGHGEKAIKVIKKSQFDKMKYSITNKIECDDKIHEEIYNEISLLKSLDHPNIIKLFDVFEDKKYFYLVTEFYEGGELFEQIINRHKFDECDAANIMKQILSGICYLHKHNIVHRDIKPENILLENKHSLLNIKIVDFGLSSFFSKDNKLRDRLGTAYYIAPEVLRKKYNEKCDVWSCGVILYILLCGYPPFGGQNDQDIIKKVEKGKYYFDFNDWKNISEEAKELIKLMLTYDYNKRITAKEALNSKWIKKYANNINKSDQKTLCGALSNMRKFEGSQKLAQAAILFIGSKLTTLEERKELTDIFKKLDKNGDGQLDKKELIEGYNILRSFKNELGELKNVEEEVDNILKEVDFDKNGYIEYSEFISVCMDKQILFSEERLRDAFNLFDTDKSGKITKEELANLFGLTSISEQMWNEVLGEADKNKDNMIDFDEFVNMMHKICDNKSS
# [6] = target: Plasmodium falciparum protein kinase 6 (PK6, PF3D7_1337100) (UniProt Q8IDW1); assay: PfPK6 kinase inhibitors, biochemical, TCAMS library (AID 1159586); conditions: recombinant PfPK6, Kinase-Glo ATP depletion luminescence
# Chain of Plasmodium falciparum protein kinase 6 (PK6, PF3D7_1337100) (Q8IDW1 1-305): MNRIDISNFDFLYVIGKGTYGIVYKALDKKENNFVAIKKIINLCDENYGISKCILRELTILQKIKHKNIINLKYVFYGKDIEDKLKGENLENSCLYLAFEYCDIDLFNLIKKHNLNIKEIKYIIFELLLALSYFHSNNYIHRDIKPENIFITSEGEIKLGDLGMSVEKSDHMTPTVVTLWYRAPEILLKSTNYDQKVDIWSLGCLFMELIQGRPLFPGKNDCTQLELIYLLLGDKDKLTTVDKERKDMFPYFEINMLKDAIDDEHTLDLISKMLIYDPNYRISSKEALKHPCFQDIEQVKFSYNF
# [7] = target: Protein kinase 7 (PK7), Plasmodium falciparum 3D7 (PF3D7_0213400) (UniProt Q7YTF7); assay: inhibition of Plasmodium PK7 catalytic activity – biochemical, TCAMS antimalarial set, Kinase-Glo luminescence (AID 1159587); conditions: recombinant PfPK7, Kinase-Glo ATP depletion luminescence
# Chain of Protein kinase 7 (PK7), Plasmodium falciparum 3D7 (PF3D7_0213400) (Q7YTF7 1-343): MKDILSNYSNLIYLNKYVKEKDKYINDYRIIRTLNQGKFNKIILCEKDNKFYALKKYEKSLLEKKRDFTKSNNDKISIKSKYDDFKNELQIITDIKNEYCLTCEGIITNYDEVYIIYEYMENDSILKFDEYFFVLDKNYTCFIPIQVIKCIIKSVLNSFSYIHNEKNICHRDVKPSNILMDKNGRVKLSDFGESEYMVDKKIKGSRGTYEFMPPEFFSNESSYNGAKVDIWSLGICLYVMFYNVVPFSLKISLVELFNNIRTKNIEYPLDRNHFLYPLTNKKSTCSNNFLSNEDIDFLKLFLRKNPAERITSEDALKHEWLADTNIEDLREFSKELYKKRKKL
# [8] = target: Calcium-dependent protein kinase 4 (Plasmodium falciparum (isolate 3D7)) (UniProt Q8IBS5); assay: PfCDPK4 kinase inhibitors, biochemical, TCAMS library (AID 1159588; cut-off not given, nearly all actives have IC50 up to about 0.91 µM); conditions: recombinant PfCDPK4, Kinase-Glo ATP depletion luminescence
# Chain of Calcium-dependent protein kinase 4 (Plasmodium falciparum (isolate 3D7)) (Q8IBS5 whole entry, looked up): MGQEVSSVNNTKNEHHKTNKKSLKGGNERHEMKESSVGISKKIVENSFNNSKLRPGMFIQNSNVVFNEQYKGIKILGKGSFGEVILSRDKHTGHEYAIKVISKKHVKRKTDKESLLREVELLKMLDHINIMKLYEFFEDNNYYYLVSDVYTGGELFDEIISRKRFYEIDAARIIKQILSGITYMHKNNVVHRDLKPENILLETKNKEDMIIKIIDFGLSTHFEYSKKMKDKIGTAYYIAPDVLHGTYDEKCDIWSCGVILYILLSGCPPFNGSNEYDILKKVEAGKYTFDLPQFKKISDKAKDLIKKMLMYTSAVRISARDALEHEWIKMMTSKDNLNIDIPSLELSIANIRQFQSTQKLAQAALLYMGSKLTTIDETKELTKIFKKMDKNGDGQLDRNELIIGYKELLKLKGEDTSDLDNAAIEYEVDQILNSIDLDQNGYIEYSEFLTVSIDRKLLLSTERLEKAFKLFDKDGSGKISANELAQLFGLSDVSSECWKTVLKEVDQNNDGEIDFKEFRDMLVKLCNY
Compound,growth inhibition [1],inhibition [2],inhibition [3],growth inhibition [4],outcome [5],outcome [6],outcome [7],outcome [8]
COc1ccc(NC(=O)c2cc(-c3ccc(NC(C)=O)cc3)cnc2N)cc1,5%,10%,4%,98% (active),inactive,inactive,inactive,inactive
O=C1C(c2ccccc2)=C(Nc2ccc(Cl)cc2)c2ccccc21,59% (active),5%,-2%,91% (active),inactive,inactive,inactive,inactive
Cc1cccc2[nH]c(-c3ccc(-c4cccc(CN5CCCC5CN)c4)s3)nc12 (stereo unspecified),45%,20%,5%,91% (active),inactive,inactive,inactive,inactive
COc1ccc(CN(C)CCCSc2ccc(NC(=O)c3cccc4c(=O)cc(-c5ccccc5)[nH]c34)cc2)cc1OC,94% (active),15%,-6%,93% (active),inactive,inactive,inactive,inactive
CCC1CN2CCc3c([nH]c4ccccc34)[C@@H]2C[C@@H]1CC1NCCc2cc(OC)c(OC)cc21 (stereo partly specified),67% (active) and 83% (active),33% and 26%,3% and 1%,100% (active),inactive,inactive,inactive,inactive
O=C(Cn1cc(C=C2SC(=NC3CCCC3)N(C3CCCC3)C2=O)c2ccccc21)N1CCCC1,100% (active),5%,-1%,100% (active),inactive,inactive,inactive,inactive
O=C(NC1CC1)c1cnc(N2CCCC(c3ccccc3)C2)c(Cl)c1 (stereo unspecified),94% (active),6%,-3%,95% (active),inactive,inactive,inactive,inactive
